13 compounds from PubChem BioAssay (NCI) can be followed below.

Among the test systems are DU-145 prostate; K-562 leukemia; MALME-3M melanoma; MDA-MB-231 breast; RXF 393 renal; SF-268 CNS; SF-295 CNS; SF-539 CNS; UACC-257 melanoma; M14 melanoma.
Common to all, as to assay: NCI-60 one-dose screen, 48 h (100 = growth as untreated, 0 = no growth, -100 = all killed)
Settings in all cases: 10 µM unless noted

Compounds without any hit were thinned out: in the full panel of roughly 83,000, 20% have a hit.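 Values shown are percent growth following 48 h exposure of cells in 96-well plates to a single concentration of compound; below 10 was considered active.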 A number with no mark means an inactive call. Active and inactive are the calls of the source.

Turning to `N/C(=N\C(N)=N\c1nc2ccccc2s1)c1cccc(Br)c1`, the growth in the test on DU-145 prostate is 99.1%; with K-562 leukemia, 73.6%; with MALME-3M melanoma, 101%; with MDA-MB-231 breast, 73.4%; in the test with RXF 393 renal, 95.5%; in the test with SF-268 CNS, 101%. Besides, the growth in the test with SF-295 CNS was 76%; in the test on SF-539 CNS it was 98.6%; in the test with UACC-257 melanoma, 103%; in the test with M14 melanoma, 82%.
In the case of `N=C(N)c1ccc(-c2ccc(-c3ccc4ccccc4c3)s2)cc1`, the growth with DU-145 prostate is 99.6%; in the test on K-562 leukemia, 1.51% (active); in the test with MALME-3M melanoma it was 105%; in the test on MDA-MB-231 breast it was 95.4%; in the test on RXF 393 renal, 61.6%; in the test with SF-268 CNS it was 94.7%. Also, the growth with SF-295 CNS is 102%; with SF-539 CNS, 97%; with UACC-257 melanoma, 106%; in the test with M14 melanoma, 99.6%.
As to `COc1ccc2c(c1)NC1=C(C(=O)OC1)C2c1cc(OC)c2c(c1)OCO2` (stereo not given), the growth was -20.6% (active) in the test on DU-145 prostate; 10.8% in the test on K-562 leukemia; 52.7% in the test with MALME-3M melanoma; 11.3% in the test on MDA-MB-231 breast; 28% in the test with RXF 393 renal; 22.8% in the test on SF-268 CNS. The growth with SF-295 CNS is 6.7% (active); with SF-539 CNS, 6.15% (active); with UACC-257 melanoma it was 71.6%; in the test on M14 melanoma, 5.09% (active).
On to `CCCCCCCCN(CCCCCCCC)CCCCCCNc1cc(OC)cc2cccnc12`, for which the growth in the test on DU-145 prostate is 27.4%; with K-562 leukemia, 80.1%; in the test with MALME-3M melanoma, 61.7%; in the test on MDA-MB-231 breast it was 52%; in the test with RXF 393 renal it was 108%; in the test on SF-268 CNS, 83.4%. Besides, the growth was 109% with SF-295 CNS, 111% with SF-539 CNS, 18.2% with UACC-257 melanoma and -1.6% (active) with M14 melanoma.
In the case of `Cc1ccc(-c2csc(NC(=O)CCCCl)n2)cc1`, the growth in the test on DU-145 prostate was 99.9%; in the test on K-562 leukemia it was 74.6%; in the test on MALME-3M melanoma it was 94%; with MDA-MB-231 breast, 95.8%; in the test on RXF 393 renal, 105%; in the test on SF-268 CNS it was 85.8%. For the same compound, the growth in the test with SF-295 CNS is 83.5%; in the test with SF-539 CNS it was 96.3%; with UACC-257 melanoma, 103%; with M14 melanoma, 103%.
On to `COc1cccc(CC(C)=C(c2ccc(OCCN3CCCCC3)cc2)c2ccc(OCCN3CCCCC3)cc2)c1`, for which the growth is 17.8% in the test on DU-145 prostate; -37.3% (active) in the test with K-562 leukemia; -88.5% (active) in the test with MALME-3M melanoma; -76.8% (active) in the test on MDA-MB-231 breast; -85.5% (active) in the test on RXF 393 renal; -18.9% (active) in the test on SF-268 CNS. For the same compound, the growth with SF-295 CNS is -62% (active); in the test on SF-539 CNS, -96.1% (active); with UACC-257 melanoma, -69.3% (active); in the test on M14 melanoma, -64.8% (active).
On to `O=C1CS/C(=N\Nc2cc(=O)[nH]c3ccccc23)N1c1ccccc1`, for which the growth was 111% in the test on DU-145 prostate; 86.8% with K-562 leukemia; 96.9% with MALME-3M melanoma; 78.3% in the test with MDA-MB-231 breast; 95.6% in the test on RXF 393 renal; 86.1% with SF-268 CNS. The growth in the test with SF-295 CNS is 96.8%; in the test on SF-539 CNS it was 93%; in the test on UACC-257 melanoma, 99.9%; in the test with M14 melanoma, 104%.
As for `NC1=C(/C(N)=N/O)C(c2ccccc2)c2ccc3ccccc3c2O1` (stereo not given), the growth in the test on DU-145 prostate was 9% (active); with K-562 leukemia, 13.2%; in the test on MALME-3M melanoma, 46.4%; in the test on MDA-MB-231 breast it was 8.69% (active); in the test with RXF 393 renal, -14.1% (active); in the test on SF-268 CNS it was 33%. Also, the growth with SF-295 CNS was -0.153% (active); in the test on SF-539 CNS, -32.4% (active); in the test with UACC-257 melanoma it was 46.7%; with M14 melanoma, 11.7%.
`COc1ccc(-c2ccc(C)n2-c2ccc(-c3nc4ccccc4s3)cc2)cc1`: the growth with DU-145 prostate is 104%; with K-562 leukemia it was 91.6%; in the test with MALME-3M melanoma, 108%; in the test on MDA-MB-231 breast, 68.4%; with RXF 393 renal it was 94.7%; in the test with SF-268 CNS, 96%. Further, the growth in the test with SF-295 CNS is 86.5%; in the test on SF-539 CNS, 99.3%; in the test with UACC-257 melanoma, 109%; in the test with M14 melanoma it was 103%.
In the case of `CCCCOc1ccc(/C=C2/SC(N3CCCC3)=NC2=O)cc1`, the growth in the test on DU-145 prostate is 80.9%; in the test on K-562 leukemia, 82%; in the test on MALME-3M melanoma it was 97.9%; in the test with MDA-MB-231 breast, 95.6%; in the test with RXF 393 renal, 90.9%; in the test on SF-268 CNS, 98.7%. The growth is 93.8% in the test on SF-295 CNS, 87.9% with SF-539 CNS, 102% with UACC-257 melanoma and 95.4% in the test with M14 melanoma.
In the case of `FC(F)(F)c1ccccc1-c1cn2c(ccc3ccccc32)n1`, the growth in the test with DU-145 prostate is 104%; in the test with K-562 leukemia it was 29.8%; with MALME-3M melanoma, 65.1%; in the test with MDA-MB-231 breast it was 69.5%; in the test with RXF 393 renal, 84.4%; with SF-268 CNS it was 90.3%. Also, the growth in the test with SF-295 CNS is 62.1%; in the test with SF-539 CNS it was 78.6%; with UACC-257 melanoma, 70.3%; in the test on M14 melanoma it was 60.3%.
Take `C=C1CCC2C3(C)COC(c4ccc(N(C)C)cc4)OC3CCC2(C)C1C/C=C1/C(=O)OCC1O` (stereo not given): the growth is 7.35% (active) in the test with DU-145 prostate; 44% in the test on K-562 leukemia; 105% with MALME-3M melanoma; 85.4% with MDA-MB-231 breast; 1.3% (active) in the test with RXF 393 renal; 74.9% in the test on SF-268 CNS. The growth is 95.6% with SF-295 CNS, 99.2% in the test with SF-539 CNS, 49.5% in the test with UACC-257 melanoma and 71.7% in the test on M14 melanoma.
For the compound `COc1ccc(/C=N\NC(=O)CN2CCN(c3cc4c(cc3F)c(=O)c(C(=O)N/N=C/c3ccc(OC)c(OC)c3)cn4C3CC3)CC2)cc1OC`, the growth in the test on DU-145 prostate was 4.82% (active); in the test on K-562 leukemia, 13.3%; in the test with MALME-3M melanoma, -71.9% (active); with MDA-MB-231 breast it was -22.9% (active); in the test with RXF 393 renal, 61.1%; with SF-268 CNS, -10.9% (active). Also, the growth is 66.2% in the test on SF-295 CNS, -21.8% (active) in the test on SF-539 CNS, 11.4% in the test on UACC-257 melanoma and 20.3% with M14 melanoma.
